{"source": "ChEMBL document CHEMBL4513139", "about": "“CO-ADD screening of University of Strathclyde (UK) compounds”", "key": {"Staphylococcus aureus": {"test_system": "Staphylococcus aureus", "conditions": "Concentration 32 ug.mL-1; ASSAY_TEST Inhibition of Bacterial Growth; detection method Absorption (OD600); MEDIA CAMHB; plate type 384well; NBS; CORNING #3640; time 18 hr"}, "Escherichia coli": {"test_system": "Escherichia coli", "conditions": "Concentration 32 ug.mL-1; ASSAY_TEST Inhibition of Bacterial Growth; detection method Absorption (OD600); MEDIA CAMHB; plate type 384well; NBS; CORNING #3640; time 18 hr"}}, "note": "Potency and affinity values are given separately."}
{"smiles": "CCOP(=O)(OCC)C(Cc1cn(Cc2cnc(C)nc2N)nn1)C(=O)O.O=C(O)C(F)(F)F", "note": "(configuration not stated)", "values": [{"measurement": "Inhibition", "setting": "Staphylococcus aureus", "value": 18.42, "unit": "%"}, {"measurement": "Inhibition", "setting": "Escherichia coli", "value": -15.56, "unit": "%"}]}
